# Screens as filed in PubChem BioAssay.
# This is a sample that favours compounds with a hit; in the whole collection about 1.3% have one here.
# USP1 inh – USP1/UAF1 (human) deubiquitinase inhibition; recombinant USP1/UAF1, Ub-Rhodamine cleavage fluorescence; Potency, µM (doses to about 57.1 µM), for inactives: at the highest dose activity change, negative = inhibition, most hits filed as inhibitors; actives 0.23% (n = 390,000); AID 743255; note: % is set by controls: 0 for no effect and ±100 for the full control effect; nearly all actives have a fitted effect of over 60% in size
#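 1 nM enzyme complex + cpd, 15 min RT; start with Ub-Rho 150nM final; kinetic fluorescence ex 480/em 540, 6 reads q60 s. Buffer 50mM HEPES pH 7.8, 0.5mM EDTA, 0.1 mg/ml BSA, 1mM TCEP, 0.01% Tween-20.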
# ALOX12 inh – ALOX12 (human) lipoxygenase inhibition. Potency, µM (series often up to 108 µM), for inactives: top-dose activity change, negative = inhibition, hits mostly inhibitors. actives 1.1% (n = 580,000). P18054. purified 12hLO, xylenol orange hydroperoxide absorbance; note: % is set by controls: 0 for no effect and ±100 for the full control effect
# Target sequence (P18054 whole entry, looked up): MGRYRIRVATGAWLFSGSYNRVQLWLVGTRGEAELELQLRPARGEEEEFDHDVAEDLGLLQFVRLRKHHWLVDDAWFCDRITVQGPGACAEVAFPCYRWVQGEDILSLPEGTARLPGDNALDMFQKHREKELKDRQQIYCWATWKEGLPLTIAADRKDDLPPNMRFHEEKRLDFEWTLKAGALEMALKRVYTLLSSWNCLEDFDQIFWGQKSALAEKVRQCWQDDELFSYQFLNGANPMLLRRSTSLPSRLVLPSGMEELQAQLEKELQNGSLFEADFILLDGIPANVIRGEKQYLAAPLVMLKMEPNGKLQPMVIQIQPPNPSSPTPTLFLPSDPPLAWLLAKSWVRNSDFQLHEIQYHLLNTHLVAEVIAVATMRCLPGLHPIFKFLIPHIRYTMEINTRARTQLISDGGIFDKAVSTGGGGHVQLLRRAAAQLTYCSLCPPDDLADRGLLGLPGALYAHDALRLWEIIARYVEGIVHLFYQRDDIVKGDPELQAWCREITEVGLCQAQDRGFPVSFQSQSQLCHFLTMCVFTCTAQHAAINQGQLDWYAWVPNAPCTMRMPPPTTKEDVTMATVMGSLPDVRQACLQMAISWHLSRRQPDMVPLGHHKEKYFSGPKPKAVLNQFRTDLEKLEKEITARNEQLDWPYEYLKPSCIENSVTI
#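 Hydroperoxide product was detected by ferrous iron/xylenol orange as the 573 to 405 nm absorbance ratio. Arachidonic acid at 40 uM (final) was turned over for 30 min at room temperature by 150 nM human 12hLO, pH 7.0 Hepes buffer, after 15 min compound preincubation.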
# EPAC2 antag – antagonists of human EPAC2. actives 0.18% (n = 360,000). EPAC2 GEF exchange of Rap1B-BODIPY-GDP, fluorescence. Q8WZA2. AID 720708. Potency, µM (top dose mostly 114 µM), for inactives: top-dose activity, negative = inhibition, usual class: inhibitors; note: % is set by controls: 0 for no effect and ±100 for the full control effect; nearly all actives have a fitted effect of over 45% in size
# EPAC2 ag – agonists of human EPAC2 (RAPGEF4); EPAC2 activation, biochemical qHTS; response scale: 100% = 6.5 mM cAMP response; Potency, µM (top dose mostly 154 µM), inactives show at the highest dose activation, hits mostly activators; actives 0.079% (n = 360,000); AID 720711; note: nearly all actives have a fitted effect of over 50% in size
#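 Nucleotide exchange monitored as fluorescence drop when BODIPY-GDP leaves Rap1B. Reaction: 100 nM EPAC2, 250 nM RAP1B-BODIPY-GDP, 50 uM GDP, room temperature, kinetic read over 30 min. Activity expressed relative to 6.5 mM cAMP.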
# EPAC1 agonist – EPAC1 (human) agonism | O95398 | EPAC1 agonist qHTS, biochemical assay; response scale: 100% = response to 6.5 mM cAMP | Potency, µM (highest dose often 154 µM), for inactives: top-dose activation, usual class: activators | actives 0.073% (n = 360,000); note: nearly all actives have a fitted effect of over 60% in size
#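 EPAC1 100 nM, Rap1B–BODIPY-GDP 250 nM, unlabeled GDP 50 uM; compound titration; 5 min RT; kinetic read ex480/em540 at 5-min intervals ×30 min; data normalized to 6.5 mM cAMP agonist control.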
# EPAC1 antag – blocks human EPAC1 exchange factor; O95398; EPAC1 GEF assay, Rap1b-BODIPY-GDP exchange fluorescence; Potency, µM (series often up to 115 µM), inactives show top-dose activity change, negative = inhibition, usual class: inhibitors; actives 0.14% (n = 360,000);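 note: plate controls were vehicle for no effect and positive control for full effect; nearly all actives have a fitted effect of over 50% in size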
# * marks the source's active call; other numbers are inactive results; i = inactive; ? = inconclusive; . = no result given; ! = repeats disagree; [ ] = another dose, or the depositor's remark. Calls come from the whole dose curve; as a rule, active = well fitted curve in the direction sought with a large enough effect; inconclusive = small, poorly fitted or top-dose-only effect, or another doubt; inactive = no such curve, though single readings can be large; an effect the other way counts as inactive or inconclusive. Potency is the fitted concentration of half-maximal effect.
SMILES,USP1 inh,ALOX12 inh,EPAC2 antag,EPAC2 ag,EPAC1 agonist,EPAC1 antag
O=C(O)CC1OCC=C2CN3CCC45C6=CC(=O)C(=O)C([N+](=O)[O-])=C6NC4C1C2CC35 (configuration not stated),5.01µM*,.,?,?,10.7%,?
Cc1nc(-c2ccc(N(C)C)cc2)cc([C@H]2CN3CC[C@H]2C[C@@H]3CNC(=O)NC(C)C)n1,.,7.7%[176 µM],.,.,.,.
O=[N+]([O-])c1ccc(N(CCO)CCO)c2c1no[n+]2[O-],52.0%,-7.1%,?,-114.4%,-110.8%,56.2µM*
CCOc1cncc(/C=C/CCNC)c1,.,17.8µM*,.,.,.,.
COc1cc2c(cc1OCc1ccccc1)NC(=O)C21CCN(Cc2c(C)noc2C)CC1,.,46.0%,.,.,.,.
COc1cc2c(cc1OCc1ccccc1)N(C(=O)c1cc3ccccc3n1C)CC21CCN(C)CC1,.,31.6µM*,.,.,.,.
c1ccc(Nc2ccc(Nc3ccccc3)cc2)cc1,-2.2%,14.1µM*,-18.1%,7.8%,6.4%,-6.7%
O=C(Cn1cc(C=C2C(=O)NC(=O)NC2=O)c2ccccc21)NCC1CCCO1 (configuration not stated),-4.1%,12.6µM*,3.0%,28.6%,2.7%,-31.2%
C[N+]1(C)[C@@H]2CC[C@H]1CC(OC(=O)[C@@H](CO)c1ccccc1)C2 (some centres not stated),-15.4%,17.8µM*,7.2%,1.3%,-9.8%,-0.1%
C[C@]12CC[C@H]3[C@@H](CCC4=CC(=O)CC[C@@H]43)[C@@H]1CC[C@@H]2O,-19.6%,-7.6%,12.4%,3.9%,-33.7%,-14.0%
COc1ccc2c(c1)C1(CCN(C(=O)Nc3ccc(OC)c(OC)c3)C1)C(=O)N2 (configuration not stated),.,40.0%,.,.,.,.
Cc1cccc(N2C(=O)/C(=C/c3ccc(CN(CCC#N)S(C)(=O)=O)o3)C(=O)NC2=S)c1,25.1µM*,12.6µM*,4.1%,4.3%,-0.3%,?
Oc1c(Cl)cc(Cl)cc1CN1CCN(Cc2ccccc2)CC1,-0.7%,-22.8%,0.3%,12.4%,19.8%,-2.2%
Oc1c(Cl)cccc1Cc1cc(Cl)cc(Cl)c1O,-5.4%,?,22.4µM*,-0.1%,0.3%,79.4µM*
C[N+]1(C)C2CCC1CC(OC(=O)c1ccco1)C2 (configuration not stated),-8.6%,-0.4%,-4.0%,-1.7%,2.0%,-6.3%
CC(C)CCN1CCC(N2CCN(C(=O)COc3ccccc3)CC2)C1=O (configuration not stated),.,40.4%,.,.,.,.
COc1ccc(OC)c(N2C(=O)NC(=O)/C(=C/c3ccc([N+](=O)[O-])s3)C2=O)c1,15.8µM*,39.8µM*,7.7%,-0.4%,-4.4%,?
Cc1nc(-c2ccccc2Br)cc([C@H]2CN3CC[C@H]2C[C@@H]3CNC(=O)Nc2cccc(C#N)c2)n1,.,28.2µM*,.,.,.,.
CC(C)N1CC2CCC(C1)N2Cc1ccc(-c2cncnc2)cc1,.,3.5%[176 µM],.,.,.,.
NC1=C(Br)C(=O)c2ccccc2C1=O,8.91µM*,0.0%,-12.0%,9.5%,2.7%,2.6%
Cc1ccc(N2C(=O)NC(=O)/C(=C\c3ccoc3)C2=O)cc1,-30.6%,?,13.0%,11.8%,27.7%,-26.1%
O=C1c2ccccc2C(=O)N1SC1CCCCC1,?,15.8µM*,19.2%,10.6%,-2.2%,5.4%
CC(C)c1ccc(N2C(=O)NC(=O)/C(=C/c3cnc(-c4ccccc4)nc3)C2=O)cc1,-4.9%,15.8µM*,-0.4%,-5.5%,2.9%,-18.5%
CC1OC(=O)[C@@H](C(C)C)NC(=O)C(C(C)C)OC(=O)[C@H](C(C)C)NC(=O)C(C)OC(=O)[C@@H](C(C)C)NC(=O)C(C(C)C)OC(=O)[C@H](C(C)C)NC(=O)C(C)OC(=O)[C@@H](C(C)C)NC(=O)C(C(C)C)OC(=O)[C@H](C(C)C)NC1=O (some centres not stated),.,2.5%,.,.,.,.
CCN(CC)c1ccc(N=Cc2c(O)n(-c3cc(OC)ccc3OC)c(=O)[nH]c2=O)cc1,?,245.0%,31.7%,79.4µM*,?,-8.2%
SMILES,USP1 inh,ALOX12 inh,EPAC2 antag,EPAC2 ag,EPAC1 agonist,EPAC1 antag
CN1CCN(c2ccc(/C=C3\C(=O)NC(=S)N(c4cccc(Br)c4)C3=O)o2)CC1,31.6µM*,?,3.2%,15.0%,24.8%,-16.2%
Cc1ncc2c(n1)C[C@@H]1CC[C@H]2N1C(=O)Nc1ccc(C)c(C)c1,.,8.4%,.,.,.,.
C[C@]12CC[C@@H]3c4ccc(O)c(O)c4CC[C@H]3[C@@H]1CC[C@@H]2O,?,5.01µM*,-3.5%,3.4%,-21.4%,6.4%
O=C(NCc1ccc(F)cc1)[C@H]1CN2CCC1C[C@@H]2Cn1cc(CSc2ccccc2)nn1 (some centres not stated),.,-4.9%,.,.,.,.
COc1ccc(N2C(=O)/C(=C/c3cc(C)n(-c4ccc(C)cn4)c3C)C(=O)NC2=S)c(OC)c1,-22.9%,35.5µM*,0.5%[57.1 µM],9.1%,9.6%,-16.9%
O=C(N/N=C/c1c(O)n(CCC2=CCCCC2)c(=O)[nH]c1=O)c1ccccc1,0.8%,?,-6.3%,1.4%,3.4%,?
O=C1CC(=O)N(Cc2ccccc2)C(=S)N1,-13.4%,25.1µM*,3.5%,14.6%,2.1%,-3.4%
CC(C)(O)C1OC2CCC3(C)C(O)(CCC4Cc5c([nH]c6ccccc56)C43C)C2=CC1=O (configuration not stated),.,16.4%,.,.,.,.
Fc1ccc(-c2ncc3c(n2)C[C@@H]2CC[C@H]3N2)cc1,.,1.7%,.,.,.,.
Clc1ccc(C(c2ccc(Cl)cc2)n2cc[n+](CC(OCc3ccc(Cl)cc3Cl)c3ccc(Cl)cc3Cl)c2)cc1 (configuration not stated),-24.0%,38.5µM*!,-13.1%,15.7%,-0.7%,?
CC1CCN(C(CC(=O)c2ccccc2)C(=O)c2ccccc2)CC1 (configuration not stated),?,8.91µM*,-7.7%,13.4%,16.4%,4.4%
C/C(=C\c1ccc2c(c1)OCO2)[N+](=O)[O-],.,14.1µM*,.,.,.,.
O=C(O)CC1OCC=C2CN3CCC45c6ccccc6NC4C1C2CC35 (configuration not stated),6.8%,-11.4%,2.0%,4.1%,1.8%,5.0%
O=C(O)Cn1cc(C=C2C(=O)NC(=O)NC2=O)c2ccccc21,1.0%,-28.0%,-2.8%,4.8%,2.8%,-28.7%
Cc1nc(-c2ccc(F)cc2)cc([C@H]2CN3CC[C@H]2C[C@@H]3CNC(=O)Nc2cccc(C#N)c2)n1,.,-4.7%,.,.,.,.
CCN(CC)C(=O)c1ccc(NC(=O)c2cc(-c3ccco3)nc3ccccc23)cc1,.,31.6µM*,.,.,.,.
O=C(NCc1ccccc1)[C@H]1CN2CCC1C[C@@H]2Cn1cc(CSc2ccccc2)nn1 (some centres not stated),.,4.2%,.,.,.,.
CCCCc1cn(C[C@H]2CC3CCN2C[C@@H]3C(=O)NCc2ccc3c(c2)OCO3)nn1 (some centres not stated),.,11.0%[176 µM],.,.,.,.
